SMILES strings stand for the structures. The campaign covered roughly 39,000 compounds. About 1,500 (3.8%) were called active. The full list was thinned out, with actives kept by preference.

For the experiment, the system named is HSkMC (human skeletal muscle cells). Put plainly: cytotoxicity call (relative viability < 0.9). To be noted: 10 µM.
Consider `C[C@H]1CN([C@@H](C)CO)C(=O)c2cc(NC(=O)Nc3cccc4ccccc34)ccc2O[C@@H]1CN(C)Cc1ccc(C(=O)O)cc1`, for which the cytotoxicity call was “inactive”. Take `Cc1noc(C)c1NC(=O)N(C)C[C@H]1OCCCC[C@@H](C)Oc2ccc(NS(=O)(=O)c3cccs3)cc2C(=O)N([C@@H](C)CO)C[C@H]1C`: the cytotoxicity call is “inactive”. On to `c1ccc(CNc2ccc3c(ccc4c5ccccc5[nH]c34)n2)cc1`, for which the cytotoxicity call is “active”. The entry for `O=C(C[C@@H]1CC[C@H]2[C@@H](COC[C@@H](O)CN2S(=O)(=O)c2ccccc2)O1)NCCN1CCCC1` is “inactive”. `COc1cccc(-n2cc(C(=O)NO)nn2)c1`: the cytotoxicity call was “inactive”.

For `COc1ccc(CN(C)C[C@@H]2OCCCC[C@H](C)Oc3ccc(NC(=O)Nc4cccc5ccccc45)cc3C(=O)N([C@@H](C)CO)C[C@H]2C)cc1`, the cytotoxicity call was “active”. For `CCCCCCCCCCNc1cc(CO)c2cc[nH]c2c1`, the cytotoxicity call was “inactive”. As for `CN(C)CCc1cc(Br)c(OCCCNC(=O)/C=C/c2cc(Br)c(OCCN3CCCC3)c(Br)c2)c(Br)c1`, the cytotoxicity call is “active”. On to `C[C@@H]1CN([C@@H](C)CO)C(=O)c2cc(NC(=O)Nc3ccccc3)ccc2O[C@@H](C)CCCCO[C@H]1CN(C)S(=O)(=O)c1ccc(C(F)(F)F)cc1`, for which the cytotoxicity call is “inactive”. Turning to `C[C@H](CO)N1C[C@H](C)[C@@H](CN(C)Cc2ccc(Cl)c(Cl)c2)Oc2c(NC(=O)c3ccc(-c4nccs4)cc3)cccc2C1=O`, the cytotoxicity call is “inactive”.

On to `C[C@@H]1CN([C@H](C)CO)S(=O)(=O)c2ccc(C#CCN(C)C)cc2O[C@@H]1CN(C)Cc1ccccc1F`, for which the cytotoxicity call is “inactive”. On to `CN(C)CCCC1(c2ccc(F)cc2)OCc2cc(C#N)ccc21.O=C(O)C(=O)O` (centres undefined), for which the cytotoxicity call is “inactive”. On to `c1ccc(-c2nn(-c3ccccc3)c3c2cnc2ccccc23)cc1`, for which the cytotoxicity call was “inactive”. Next, `COc1ccc(S(=O)(=O)N(C)C[C@H]2Oc3ccc(NC(=O)Cn4cnnn4)cc3CC(=O)N([C@@H](C)CO)C[C@H]2C)cc1`: “inactive”; `CN(C)CC(=O)N1[C@@H]2Cn3c(ccc(C4=CCCC4)c3=O)[C@H]1[C@@H](C(=O)NCC1CC1)[C@@H]2CO`: “inactive”; `C[C@@H]1CN([C@H](C)CO)C(=O)Cc2cc(NC(=O)Nc3ccc4c(c3)OCO4)ccc2O[C@@H]1CN(C)S(C)(=O)=O`: “inactive”. As for `COc1ccc(S(=O)(=O)Nc2ccc3c(c2)C(=O)N([C@@H](C)CO)C[C@@H](C)[C@@H](CN(C)CC2CCCCC2)OCCCC[C@H](C)O3)cc1`, the cytotoxicity call is “inactive”. Regarding `COc1ccc(NC(=O)Nc2cccc3c2O[C@@H](CN(C)Cc2ccc(Cl)c(Cl)c2)[C@H](C)CN([C@H](C)CO)C3=O)cc1`, the cytotoxicity call is “inactive”. Next, `O=c1[nH]c2ccc(F)cc2[nH]1`: “inactive”; `O=C(C[C@@H]1CC=CCC[C@@H](Cc2ccc(F)cc2)C(=O)OC[C@@H](Cc2c[nH]c3ccccc23)NC1=O)N[C@H](CO)Cc1ccccc1`: “active”; `CCCCCS(=O)(=O)CCCCCCCCCCn1c(-c2ccc(O)cc2)c(C)c2cc(O)ccc21`: “active”. With `O[C@H]1[C@H](O)[C@@H](O)[C@H](O)[C@H](O)[C@H]1O`, the cytotoxicity call was “inactive”. Regarding `COc1ccc(CN(C)C[C@@H]2Oc3ccc(NC(=O)CCN4CCOCC4)cc3CC(=O)N([C@@H](C)CO)C[C@@H]2C)cc1`, the cytotoxicity call was “inactive”. In the case of `C[C@@H]1CN([C@H](C)CO)C(=O)Cc2cc(NC(=O)c3ccncc3)ccc2O[C@@H]1CN(C)Cc1ccc(C(=O)O)cc1`, the cytotoxicity call was “inactive”.

For the compound `CCCN(C)C[C@H]1OCCCC[C@H](C)Oc2ccc(NC(=O)NC3CCCCC3)cc2C(=O)N([C@@H](C)CO)C[C@H]1C`, the cytotoxicity call was “inactive”. Next, `CO[C@@H]1CN(C)C(=O)c2cc(NC(=O)Nc3ccccc3)ccc2OC[C@@H](C)N(C(=O)CN(C)C)C[C@@H]1C`: “inactive”; `C[C@H]1CN([C@@H](C)CO)C(=O)CCCn2nncc2CO[C@@H]1CN(C)C(=O)Nc1ccc(N2CCCCC2)cc1`: “inactive”; `COCC(=O)N1[C@@H]2c3ccc(C4=CCCCC4)c(=O)n3C[C@@H]2[C@@H](CO)[C@@H]1C(=O)N1CCN(C)CC1`: “inactive”. For the compound `CN(C)C(=O)c1ccc(-c2cccc(-c3nc(C(=O)NCc4ccccc4)cc4c3[C@@H](CCO)N([S@](=O)C(C)(C)C)C4)c2)cc1`, the cytotoxicity call is “inactive”. `C[C@H](CO)N1C[C@H](C)[C@@H](CN(C)Cc2ccc(Cl)c(Cl)c2)OCCCC[C@H](C)Oc2ccc(NS(=O)(=O)c3ccc(Cl)cc3)cc2C1=O`: the cytotoxicity call is “inactive”. Turning to `C[C@@H]1CCCCO[C@@H](CN(C)CC2CCCCC2)[C@H](C)CN([C@H](C)CO)C(=O)c2cc(NC(=O)Nc3cccc4ccccc34)ccc2O1`, the cytotoxicity call was “active”.

On to `C[C@@H]1CN([C@@H](C)CO)C(=O)Cc2cc(NS(=O)(=O)c3cccs3)ccc2O[C@H]1CN(C)Cc1ccc(Cl)c(Cl)c1`, for which the cytotoxicity call is “inactive”. The entry for `C[C@@H]1CN([C@H](C)CO)C(=O)c2cc(NC(=O)Nc3ccccc3)ccc2O[C@H]1CN(C)Cc1ccc(-c2ccccc2)cc1` is “inactive”.

As to `C[C@@H]1CN([C@H](C)CO)C(=O)Cc2cc(NC(=O)Nc3ccc(C(F)(F)F)cc3)ccc2O[C@@H]1CN(C)Cc1ccccc1`, the cytotoxicity call was “active”. Next, `COc1cccc(CNC(=O)C[C@H]2C=C[C@H](NC(=O)C3CCOCC3)[C@@H](CO)O2)c1`: “inactive”. Next, `CCS(=O)(=O)N1C[C@]2(C1)CN([C@@H](CO)c1c2c2ccc(cc2n1C)OC)C(=O)Nc1cccc(c1)F`: “inactive”. For the compound `CC(C)NC(=O)N(C)C[C@H]1Oc2ccc(NC(=O)NC3CCCCC3)cc2CC(=O)N([C@@H](C)CO)C[C@H]1C`, the cytotoxicity call is “inactive”. For the compound `C[C@H]1CN([C@@H](C)CO)C(=O)Cc2cc(NS(=O)(=O)c3cccs3)ccc2O[C@@H]1CN(C)Cc1ccncc1`, the cytotoxicity call was “inactive”. For `O=C(C[C@H]1CC[C@H]2[C@@H](COC[C@@H](O)CN2Cc2cc(F)ccc2F)O1)N[C@H]1CCN(Cc2ccccc2)C1`, the cytotoxicity call was “inactive”. For the compound `O=C(C[C@@H]1CC[C@H]2[C@@H](COC[C@@H](O)CN2S(=O)(=O)c2ccc(Cl)cc2)O1)NCCN1CCCC1`, the cytotoxicity call was “inactive”.

Take `N[C@@H](C(=O)N[C@@H]1C(=O)N2C(C(=O)O)=C(Cl)CS[C@H]12)c1ccccc1`: the cytotoxicity call is “inactive”. Consider `COc1ccc(NC(=O)Nc2cccc3c2O[C@H](CN(C)Cc2ccc(-c4ccccc4)cc2)[C@@H](C)CN([C@@H](C)CO)C3=O)cc1`, for which the cytotoxicity call is “active”. On to `C[C@@H]1CN([C@H](C)CO)C(=O)Cc2cc(NC(=O)Nc3ccc(C(F)(F)F)cc3)ccc2O[C@H]1CN(C)C(=O)Nc1ccc(C(F)(F)F)cc1`, for which the cytotoxicity call was “active”. On to `C[C@@H]1CCCCO[C@@H](CN(C)Cc2ccc(C(F)(F)F)cc2)[C@@H](C)CN([C@@H](C)CO)C(=O)c2cc(NC(=O)Nc3ccc4c(c3)OCO4)ccc2O1`, for which the cytotoxicity call was “inactive”. Next, `Cc1noc(C)c1NC(=O)Nc1ccc2c(c1)C(=O)N([C@H](C)CO)C[C@H](C)[C@H](CN(C)S(=O)(=O)c1cccs1)OCCCC[C@H](C)O2`: “inactive”.

For `C[C@H](CO)N1C[C@H](C)[C@@H](CN(C)S(=O)(=O)c2ccc(Cl)cc2)Oc2ccc(N(C)C)cc2C1=O`, the cytotoxicity call is “inactive”. With `C[C@H](CO)N1C[C@H](C)[C@@H](CN(C)Cc2ccccc2)Oc2ccc(NC(=O)Nc3ccc(C(F)(F)F)cc3)cc2C1=O`, the cytotoxicity call was “active”.

For `Cc1ccc2nc([C@H](N)C(C)C)[nH]c2c1`, the cytotoxicity call is “inactive”. As to `COc1ccc2c3c([nH]c2c1)[C@@H](CO)N(C[C@]13CN(CCc2ccccc2)C1)C(=O)CN1CCOCC1`, the cytotoxicity call is “inactive”. `CO[C@H]1O[C@H](CO)[C@@H](OC(=O)Nc2ccc3c(c2)OCO3)[C@H](OC(=O)Nc2ccc3c(c2)OCO3)[C@@H]1OC(=O)Nc1ccc2c(c1)OCO2`: the cytotoxicity call was “inactive”. Turning to `C[C@@H]1CCCCO[C@@H](CN(C)C(=O)Nc2cccc3ccccc23)[C@@H](C)CN([C@H](C)CO)C(=O)c2cc(NC(=O)Nc3cccc4ccccc34)ccc2O1`, the cytotoxicity call is “inactive”. For `Cc1noc(C)c1S(=O)(=O)Nc1ccc2c(c1)CC(=O)N([C@H](C)CO)C[C@@H](C)[C@H](CN(C)S(=O)(=O)c1cccs1)O2`, the cytotoxicity call is “inactive”. On to `C[C@@H]1CN([C@@H](C)CO)C(=O)c2c(c3ccccc3n2C)-c2ccccc2CO[C@@H]1CN(C)Cc1ccc(C(F)(F)F)cc1`, for which the cytotoxicity call was “inactive”. Next, `C[C@@H]1CN([C@@H](C)CO)C(=O)c2ccccc2-c2ccccc2CO[C@@H]1CN(C)Cc1ccc(Cl)c(Cl)c1`: “inactive”.

The values above are taken from the antibiotic and cytotoxicity screens of Wong et al. (2023).
